Laboratory results published in PubChem BioAssay (NCI).
Compounds without any hit were thinned out: in the full panel of roughly 83,000, 20% have a hit.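 How to read the values: 0–100, growth inhibition (40 = 60% inhibited); 0, no net growth; -100 to 0, cell death (-40 = 40% of starting cells died; -100 = all dead).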 Active and inactive are the calls of the source. How the source made its calls: active means growth percent below 10; inactive means the rest.

How the values were obtained:
Test in all cases: NCI-60 one-dose screen, 48 h (100 = growth as untreated, 0 = no growth, -100 = all killed)
Settings in all cases: 10 µM unless noted
[1] = system: SK-MEL-2 melanoma
[2] = system: EKVX NSCLC
[3] = system: SN12C renal
[4] = system: UO-31 renal
[5] = system: TK-10 renal
[6] = system: ACHN renal
[7] = system: A498 renal
[8] = system: CCRF-CEM leukemia
[9] = system: MOLT-4 leukemia
[10] = system: SR leukemia
[11] = system: RPMI-8226 leukemia
[12] = system: OVCAR-8 ovarian
[13] = system: OVCAR-5 ovarian
[14] = system: OVCAR-4 ovarian
[15] = system: SK-OV-3 ovarian
[16] = system: IGROV1 ovarian
[17] = system: OVCAR-3 ovarian
[18] = system: HS 578T breast
[19] = system: NCI/ADR-RES ovarian
[20] = system: CAKI-1 renal

Measured: growth

O=C1c2ccccc2NC(c2cn(-c3ccccc3)nc2-c2cccnc2)N1Cc1ccccc1 (configuration not stated)
inactive: [1] 88% | [2] 81.3% | [3] 87.3% | [4] 65.4% | [5] 105% | [6] 102% | [7] 92% | [8] 91.5% | [9] 67.9% | [10] 78.8% | [11] 76.5% | [12] 98.3% | [13] 91.5% | [14] 92.2% | [15] 117% | [16] 76.5% | [17] 102% | [18] 96.2% | [19] 97.3%

COc1cccc(-c2nn(-c3ccccc3)cc2-c2ccnc(NCCNS(=O)(=O)c3cccc(F)c3)c2)c1
inactive: [1] 16.2% | [2] 44.6% | [3] 33.8% | [4] 15.7% | [5] 36.7% | [6] 21.7% | [7] 47.7% | [8] 12.3% | [11] 23.7% | [12] 20.2% | [13] 64.9% | [14] 31.1% | [15] 46.6% | [16] 38% | [17] 40.4% | [18] 40.2% | [19] 22.1%
active: [9] 4.55% | [10] 9.17%

Fc1ccc2[nH]cc(-c3nc(-c4c[nH]c5ncccc45)cs3)c2c1
active: [9] 2.93%
inactive: [1] 52.9% | [2] 37.2% | [3] 49.3% | [4] 41.8% | [5] 52.2% | [6] 11.3% | [20] 18.6% | [7] 33.5% | [8] 18.7% | [11] 31.5% | [12] 36.6% | [13] 86.1% | [15] 58.9% | [16] 32.5% | [17] 44.5% | [18] 31.4% | [19] 27.1%

CCCCCCCN(CCCCCCC)C(=N)c1ccnc2ccccc12
active: [1] -46.5% | [2] -15.6% | [3] -42% | [4] -62.5% | [6] -81.9% | [20] 3.85% | [7] -17.2% | [9] -16.5% | [10] -44.5% | [12] -40.8% | [14] 5.2% | [16] 4.57% | [17] -41.8% | [18] -43.6% | [19] -52.5%
inactive: [5] 14.9% | [15] 36.8%

CCC(=O)c1c(C)[nH]c(C)c1C
active: [6] -33.4%
inactive: [1] 16.6% | [2] 103% | [3] 95.5% | [4] 67.1% | [5] 99.4% | [7] 103% | [8] 98.5% | [9] 84% | [10] 70.7% | [11] 113% | [12] 85.1% | [13] 48.8% | [14] 123% | [15] 93% | [16] 76.1% | [17] 115% | [18] 138% | [19] 85.3%

CC1(C)C(=O)/C(=C\c2cccnc2)C[C@]2(C)[C@H]3CC[C@@H]4[C@@H](C(=O)/C=C/c5ccncc5)CC[C@@]4(C)[C@]3(C)CC[C@@H]12
active: [1] -3.01% | [3] 8.09% | [4] -94.5% | [6] -78.8% | [8] 8.73% | [9] 8.03% | [10] 5.46% | [11] -7.22% | [16] -28.1% | [17] -48.6% | [19] -0.549%
inactive: [2] 50.4% | [5] 65.6% | [7] 47.3% | [12] 19.5% | [13] 18.1% | [14] 18.9% | [15] 64.2% | [18] 31.7%

O=c1[nH]ncc(Br)c1Br
active: [12] 7.24% | [14] -100% | [17] -100%
inactive: [1] 45.1% | [2] 78.8% | [3] 63.6% | [4] 52% | [5] 65.8% | [6] 87.3% | [20] 86.4% | [7] 108% | [8] 27.6% | [9] 35.4% | [11] 23.9% | [13] 115% | [15] 122% | [19] 38.1%

CC(C)/C=C/CC[C@](C)(O)[C@H]1CC[C@]2(C)[C@@H]1CC[C@@H]1[C@@]3(C)C/C(=C/c4cccc(C(F)(F)F)c4)C(=O)C(C)(C)[C@@H]3CC[C@]12C
inactive: [1] 126% | [2] 103% | [3] 89.2% | [4] 79.6% | [5] 157% | [6] 97% | [7] 99% | [8] 86.9% | [9] 88.3% | [10] 82.6% | [11] 95.4% | [12] 87.6% | [13] 107% | [14] 87.2% | [15] 103% | [16] 104% | [17] 93.8% | [18] 99.7% | [19] 97.8%

Cc1cc(N2CCN(C)CC2)nc(N(CCNc2ccnc3cc(Cl)ccc23)Cc2ccco2)n1
active: [10] -22.1% | [11] -3.89% | [17] 3.21%
inactive: [1] 55.8% | [2] 57.2% | [3] 58.3% | [4] 54.8% | [5] 105% | [6] 54.5% | [7] 73.4% | [8] 14.1% | [9] 28.8% | [12] 65.8% | [13] 73.3% | [14] 55.7% | [15] 91.5% | [16] 18.5% | [18] 68.7% | [19] 38.7%

CC(=O)OCCCCCCn1c2ccccc2c2c3c(c4c5ccccc5n(C)c4c21)C(=O)N(O)C3=O
inactive: [1] 84.6% | [2] 98.6% | [3] 70% | [4] 50% | [5] 80.6% | [6] 74.9% | [7] 52.9% | [8] 34.3% | [9] 10.9% | [10] 17.1% | [11] 31.2% | [12] 66.3% | [13] 98.6% | [14] 70.5% | [15] 86.9% | [16] 49.6% | [17] 77.2% | [18] 124% | [19] 52.1%

NCCn1cc(-c2nc(-c3c[nH]c4ncccc34)cs2)c2cc(Br)ccc21
inactive: [1] 101% | [2] 64% | [3] 78% | [4] 62.2% | [5] 149% | [6] 76.4% | [7] 93.6% | [8] 60% | [9] 41.8% | [10] 15.2% | [11] 43.3% | [12] 91.6% | [13] 89.4% | [14] 54.7% | [15] 90.8% | [16] 43.6% | [17] 82.4% | [18] 83.1% | [19] 90%

COC(=O)C(Cc1ccccc1)n1cc(COc2nc(Cl)nc(Nc3ccc(Cl)cc3)n2)nn1 (configuration not stated)
inactive: [1] 97.2% | [2] 95.4% | [3] 96.5% | [4] 72.6% | [5] 104% | [6] 102% | [7] 61.6% | [8] 96.5% | [9] 91.3% | [10] 66.8% | [11] 72.7% | [12] 96.1% | [13] 116% | [14] 104% | [15] 106% | [16] 99% | [17] 87.2% | [18] 81.6% | [19] 101%

CCOC(=O)c1ccc2c(c1)[n+](=O)c(C(=O)C1CCCS1)c(C(F)(F)F)n2[O-] (configuration not stated)
active: [1] -87.3% | [2] -77% | [3] -47.3% | [4] -92.4% | [5] -96.5% | [6] -86.9% | [20] -85.4% | [8] -44% | [9] -67.3% | [10] -42.8% | [11] -45.3% | [12] -36.4% | [13] -79.8% | [14] -83.3% | [15] -97.6% | [16] -60.3% | [17] -96.6% | [18] -10.8% | [19] -70.4%

CC(=O)N1N=C(c2ccc(C)cc2)CC1c1ccc(Oc2ccc(Br)cc2)cc1 (configuration not stated)
inactive: [1] 106% | [2] 83.1% | [3] 78.5% | [4] 39.2% | [5] 71.1% | [6] 99.5% | [20] 74.6% | [8] 93.2% | [9] 71.3% | [10] 93.9% | [11] 74.8% | [12] 85.2% | [13] 88.9% | [14] 74.6% | [15] 62.1% | [16] 66.7% | [17] 88.3% | [18] 87.4% | [19] 73.1%

c1ccc2c(-c3nc(-c4c[nH]c5ncccc45)cs3)c[nH]c2c1
inactive: [1] 102% | [2] 80.5% | [3] 76.7% | [4] 52.5% | [5] 120% | [6] 97.3% | [20] 98.7% | [7] 91.8% | [8] 75.4% | [9] 85.6% | [11] 76.7% | [13] 119% | [15] 88.6% | [16] 59.3% | [17] 102% | [18] 110% | [19] 107%

COc1ccc2c(c1)c(-c1nc(-c3c[nH]c4ncccc34)cs1)cn2CCNC(=O)OC(C)(C)C
inactive: [1] 86.6% | [2] 55.6% | [3] 84.8% | [4] 49.3% | [5] 89.2% | [6] 67.9% | [7] 85.3% | [8] 48.2% | [9] 55.7% | [10] 62.7% | [11] 41.2% | [12] 45.7% | [13] 104% | [14] 55.7% | [15] 110% | [16] 61.1% | [17] 84.4% | [18] 76.3% | [19] 56.6%
